Measurements taken from PubChem BioAssay AID1159580 (chemical genetic matrix, 2015).
Hit rate of the full screen: of about 5,500 compounds, about 2,000 (36%) were called active. About 18% were inconclusive and are not listed. Cut-off read from the data, not from the text of the source: active = normalized growth mostly below about 0.91 (no sharp cut-off); inconclusive = no clear call, values can overlap the other calls; inactive = mostly above about 0.92. This is one part of the list.

Assay: chemical genetic growth profiling, strain panel (AID 1159580);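 note: tested at 20 µM; growth read once vehicle control cultures reached saturation at 30 °C; 1 = growth at the plate median or of vehicle wells; lower values mean less growth of the strain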
Settings: growth OD

Measured: normalized growth

CC(C)NC[C@H](O)COc1cccc2ccccc12
inactive: S. cerevisiae deletion strains, locus YJR066W, strain TOR1, hits give low values 0.996 | S. cerevisiae deletion strains, locus YKL009W, strain mrt4, hits give low values 1.03 | S. cerevisiae deletion strains, locus YKL068W, hits give low values 1.01 | S. cerevisiae deletion strains, locus YKL085W, strain MDH1 (second series), hits give low values 0.999 | S. cerevisiae deletion strains, locus YKL085W, strain MDH1, hits give low values 0.999 | S. cerevisiae deletion strains, locus YKL160W, strain elf1, hits give low values 0.992 | S. cerevisiae deletion strains, locus YKR001C, strain vps1, hits give low values 1.04 | S. cerevisiae deletion strains, locus YKR026C, strain gcn3, hits give low values 0.978 | S. cerevisiae deletion strains, locus YKR091W, strain srl3, hits give low values 0.99 | S. cerevisiae deletion strains, locus YLL001W, strain dnm1, hits give low values 0.98 | S. cerevisiae deletion strains, locus YLL026W, hits give low values 0.98 | S. cerevisiae deletion strains, locus YLL041C, strain sdh2, hits give low values 0.997 | S. cerevisiae deletion strains, locus YLR027C, strain aat2, hits give low values 0.987 | S. cerevisiae deletion strains, locus YLR039C, strain RIC1, hits give low values 1.05 | S. cerevisiae deletion strains, locus YLR058C, strain SHM2, hits give low values 1.01 | S. cerevisiae deletion strains, locus YLR102C, strain apc9, hits give low values 1.02 | S. cerevisiae deletion strains, locus YLR113W, strain HOG1, hits give low values 1 | S. cerevisiae deletion strains, locus YLR221C, strain rsa3, hits give low values 0.991 | S. cerevisiae deletion strains, locus YLR258W, strain gsy2, hits give low values 0.985 | S. cerevisiae deletion strains, locus YLR262C, strain YPT6 (second series), hits give low values 0.974 | S. cerevisiae deletion strains, locus YLR262C, strain YPT6, hits give low values 1.02 | S. cerevisiae deletion strains, locus YLR268W, strain sec22, hits give low values 1.01 | S. cerevisiae deletion strains, locus YLR320W, strain mms22, hits give low values 0.973 | S. cerevisiae deletion strains, locus YLR330W, strain CHS5, hits give low values 1.01 | S. cerevisiae deletion strains, locus YLR342W, strain FKS1 (second series), hits give low values 0.963 | S. cerevisiae deletion strains, locus YLR342W, strain FKS1, hits give low values 0.986 | S. cerevisiae deletion strains, locus YLR357W, strain rsc2, hits give low values 0.978 | S. cerevisiae deletion strains, locus YLR370C, strain arc18, hits give low values 0.999 | S. cerevisiae deletion strains, locus YLR371W, strain rom2, hits give low values 1.03 | S. cerevisiae deletion strains, locus YLR384C, strain iki3, hits give low values 0.963 | S. cerevisiae deletion strains, locus YLR418C, strain cdc73, hits give low values 1.02 | S. cerevisiae deletion strains, locus YML016C, strain PPZ1, hits give low values 1 | S. cerevisiae deletion strains, locus YML032C, strain rad52, hits give low values 0.997 | S. cerevisiae deletion strains, locus YML120C, strain ndi1, hits give low values 1 | S. cerevisiae deletion strains, locus YML124C, strain tub3, hits give low values 1.02 | S. cerevisiae deletion strains, locus YMR058W, strain fet3, hits give low values 0.995 | S. cerevisiae deletion strains, locus YMR078C, strain ctf18, hits give low values 1.03 | S. cerevisiae deletion strains, locus YMR125W, strain sto1, hits give low values 0.966 | S. cerevisiae deletion strains, locus YMR129W, hits give low values 0.988 | S. cerevisiae deletion strains, locus YMR205C, strain PFK2, hits give low values 0.971 | S. cerevisiae deletion strains, locus YMR223W, strain ubp8, hits give low values 1.06 | S. cerevisiae deletion strains, locus YMR231W, strain pep5, hits give low values 0.988 | S. cerevisiae deletion strains, locus YMR263W, strain SAP30, hits give low values 1.01 | S. cerevisiae deletion strains, locus YMR307W, strain GAS1, hits give low values 1.06 | S. cerevisiae deletion strains, locus YNL067W, strain RPL9B, hits give low values 1.03 | S. cerevisiae deletion strains, locus YNL071W, strain lat1, hits give low values 0.997 | S. cerevisiae deletion strains, locus YNL183C, strain NPR1, hits give low values 0.995 | S. cerevisiae deletion strains, locus YNL209W, strain ssb2, hits give low values 0.987 | S. cerevisiae deletion strains, locus YNL233W, strain BNI4, hits give low values 1.02 | S. cerevisiae deletion strains, locus YNL248C, strain rpa49, hits give low values 0.989 | S. cerevisiae deletion strains, locus YNL250W, strain rad50, hits give low values 1.04 | S. cerevisiae deletion strains, locus YNL271C, strain bni1, hits give low values 1.02 | S. cerevisiae deletion strains, locus YNL298W, strain CLA4, hits give low values 1.01 | S. cerevisiae deletion strains, locus YNL307C, strain MCK1, hits give low values 1.02 | S. cerevisiae deletion strains, locus YNL322C, strain KRE1 (second series), hits give low values 0.977 | S. cerevisiae deletion strains, locus YNL322C, strain KRE1, hits give low values 1.01 | S. cerevisiae deletion strains, locus YNR049C, strain mso1, hits give low values 0.989 | S. cerevisiae deletion strains, locus YNR052C, strain pop2, hits give low values 1.01 | S. cerevisiae deletion strains, locus YOL012C, strain htz1 0.826 | S. cerevisiae deletion strains, locus YOL147C, strain pex11, hits give low values 1.02 | S. cerevisiae deletion strains, locus YOR001W, strain rrp6, hits give low values 0.994 | S. cerevisiae deletion strains, locus YOR061W, strain CKA2, hits give low values 1 | S. cerevisiae deletion strains, locus YOR069W, strain VPS5, hits give low values 1.01 | S. cerevisiae deletion strains, locus YOR070C, strain gyp1, hits give low values 0.998 | S. cerevisiae deletion strains, locus YOR080W, strain dia2, hits give low values 0.977 | S. cerevisiae deletion strains, locus YOR083W, strain WHI5, hits give low values 1.01 | S. cerevisiae deletion strains, locus YOR106W, strain vam3, hits give low values 0.997 | S. cerevisiae deletion strains, locus YOR136W, strain idh2, hits give low values 1.03 | S. cerevisiae deletion strains, locus YOR144C, strain elg1, hits give low values 1.02 | S. cerevisiae deletion strains, locus YOR184W, strain ser1, hits give low values 1.03 | S. cerevisiae deletion strains, locus YOR231W, strain MKK1, hits give low values 1.02 | S. cerevisiae deletion strains, locus YOR265W, strain rbl2, hits give low values 0.988 | S. cerevisiae deletion strains, locus YOR270C, strain vph1, hits give low values 1.03 | S. cerevisiae deletion strains, locus YOR290C, strain snf2, hits give low values 0.988 | S. cerevisiae deletion strains, locus YOR316C, strain cot1, hits give low values 1.03 | S. cerevisiae deletion strains, locus YPL051W, strain arl3, hits give low values 0.993 | S. cerevisiae deletion strains, locus YPL055C, strain LGE1, hits give low values 1.02 | S. cerevisiae deletion strains, locus YPL078C, strain atp4, hits give low values 1.01 | S. cerevisiae deletion strains, locus YPL106C, strain sse1, hits give low values 0.98 | S. cerevisiae deletion strains, locus YPL240C, strain hsp82, hits give low values 0.999 | S. cerevisiae deletion strains, locus YPL241C, strain CIN2, hits give low values 1.01 | S. cerevisiae deletion strains, locus YPL256C, strain CLN2, hits give low values 1.07 | S. cerevisiae deletion strains, locus YPR119W, strain clb2, hits give low values 1.03 | S. cerevisiae deletion strains, locus YPR141C, strain kar3, hits give low values 1.02 | S. cerevisiae deletion strains, locus YPR163C, strain tif3, hits give low values 1.02 | S. cerevisiae deletion strains, locus YPR167C, strain met16, hits give low values 1.03 | S. cerevisiae deletion strains, strain wtn01, hits give low values 1.01 | S. cerevisiae strains, strain wild type, hits give low values 1.01
